Where “and” joins values, the source holds several entries; their conditions need not be identical. Equal values may be shown once. Records with an inconclusive call do not appear. Where a call stands in place of a potency, no number is given. A structure can be active in one record and inactive in another. Calls of active or inactive are those of the source. Unless noted, the call rests on the fitted dose curve; in most records, active means well fitted curve in the direction sought with a large enough effect in the repeat runs; inconclusive means weak or mixed curves; inactive means no such curve, though single readings can be large; an effect the other way counts as inactive or inconclusive.
Tests used:
[1] = qHTS assay for small molecules that induce genotoxicity in human embryonic kidney cells expressing luciferase-tagged ATAD5 (AID 651632); further: nearly all actives have a fitted effect of over 15% in size; further: potency means the concentration at half of the fitted maximal effect
Method in brief: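 Concentration-response screen for ATAD5 upregulation in HEK293T luciferase reporter cells; 16 hr treatment at 37C, then luminescence after 30 min with Amplite at room temperature.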

[2] = qHTS assay for small molecule agonists of the p53 signaling pathway - cell viability (AID 651633; calls by dose curve; further: nearly all actives have a fitted effect of over 30% in size; further: potency means the concentration at half of the fitted maximal effect)
Method in brief: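 p53RE-bla cells were treated with compound for 16 hours at 37 C. Cytotoxicity was then measured as CellTiter-Glo luminescence after 30 min at room temperature.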

[3] = qHTS assay for small molecules that induce genotoxicity in human embryonic kidney cells expressing luciferase-tagged ATAD5 - cell viability (AID 651634; calls by dose curve; further: nearly all actives have a fitted effect of over 25% in size; further: potency means the concentration at half of the fitted maximal effect)
Method in brief: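 15.5 hr compound or vehicle exposure of HEK293T cells expressing luciferase-tagged ATAD5 at 37C; live-cell protease activity is read by fluorescence after 30 min of CellTiter-Fluor.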

[4] = qHTS assay for small molecule disruptors of the mitochondrial membrane potential - cell viability (AID 720634; calls by dose curve; further: nearly all actives have a fitted effect of over 20% in size; further: potency means the concentration at half of the fitted maximal effect)
Method in brief: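 In this qHTS format, HepG2 cells plated overnight were pinned with compound, incubated 1 hr, and assayed for ATP luminescence with CellTiter-Glo after m-MPI dye addition.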

[5] = qHTS assay to test for compound auto fluorescence at 590 nm (red) in HepG2 cells (AID 720674)
Method in brief: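 Seeding: 2,000 HepG2 cells/well, MEM/10% FBS, overnight 37 C. Dosing: compound vs DMSO. Incubation: 1 hr, 37 C, 5% CO2. Read: fluorescence 540 ex/590 em, Rose Bengal sodium as red reference.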

[6] = qHTS assay to test for compound auto fluorescence at 460 nm (blue) in HEK293 cells (AID 720678)
Method in brief: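 Blue read-out at excitation 405 nm and emission 460 nm follows overnight compound exposure of HEK293 cells at 37C in 5% CO2. Activity is given as auto fluorescence equivalency to triamterene.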

[7] = qHTS assay to test for compound auto fluorescence at 535 nm (green) in HEK293 cells (AID 720680)
[8] = qHTS assay to test for compound auto fluorescence at 535 nm (green) in HEK293 cell free culture (AID 720682)
Method in brief: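 Intrinsic compound fluorescence is measured in culture medium containing 10% FBS, with excitation at 485 nm and detection at 535 nm, referenced to fluorescein.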

[9] = qHTS assay to test for compound auto fluorescence at 590 nm (red) in HEK293 cell free culture (AID 720683)
Method in brief: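 Cell-free wells of DMEM with 10% FBS received compound, and intrinsic fluorescence was read at excitation/emission 540/590 nm. Values expressed as equivalence to Rose Bengal sodium.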

[10] = qHTS assay to test for compound auto fluorescence at 460 nm (blue) in HepG2 cell free culture (AID 720685)
Method in brief: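 Cell-free plates of MEM plus 10% FBS received 23 nL compound or DMSO vehicle; blue-channel (405/460 nm) intensity scored against triamterene as reference fluorophore.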

[11] = qHTS assay to test for compound auto fluorescence at 460 nm (blue) in HepG2 cells (AID 720687)
Method in brief: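 HepG2 cells in MEM with 10% FBS, attached overnight at 37 C, were exposed to compound or DMSO for 1 hr at 37 C, 5% CO2. Blue fluorescence was read at 405/460 nm, with triamterene as reference fluorophore.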

[12] = qHTS assay for identifying genotoxic compounds that show differential cytotoxicity against isogenic chicken DT40 cell lines with known DNA damage response pathways - wild type cell line (AID 743012); further: nearly all actives have a fitted effect of over 60% in size; further: potency means the concentration at half of the fitted maximal effect
Method in brief: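 Endpoint: CellTiter-Glo luminescence, 30 min RT. Cells: wild type DT40, 300/well. Exposure: compounds in DMSO, 40 h, 37 C/5% CO2, after ~0.5 h pre-incubation.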

[13] = qHTS assay to identify small molecule antagonists of the androgen receptor (AR) signaling pathway - cell viability counter screen (AID 743033; further: nearly all actives have a fitted effect of over 45% in size; further: potency means the concentration at half of the fitted maximal effect)
[14] = system: thyroid hormone receptor (rat, GH3 cells); assay: qHTS assay to identify small molecule agonists of the thyroid receptor (TR) signaling pathway (AID 743066; calls by dose curve)
[15] = qHTS assay to identify small molecule antagonists of the estrogen receptor alpha (ER-alpha) signaling pathway - cell viability counter screen (AID 743074; calls by dose curve;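 further: HEK293 cells carrying ER-alpha-UAS-bla reporter stimulated with 17beta-estradiol; nearly all actives have a fitted effect of over 45% in size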; further: potency means the concentration at half of the fitted maximal effect)
[16] = qHTS assay to identify small molecule antagonists of the estrogen receptor alpha (ER-alpha) signaling pathway using the BG1 cell line - cell viability counter screen (AID 743081);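 further: compound given together with 17beta-estradiol as the ER stimulus; nearly all actives have a fitted effect of over 45% in size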; further: potency means the concentration at half of the fitted maximal effect
[17] = molecular target: Aromatase (Homo sapiens) (UniProt P11511); assay: qHTS assay to identify aromatase inhibitors (AID 743083); further: nearly all actives have a fitted effect of over 55% in size; further: potency means the concentration at half of the fitted maximal effect
[18] = qHTS assay to identify aromatase inhibitors - cell viability counter screen (AID 743084);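 further: cells stimulated with testosterone during compound exposure; nearly all actives have a fitted effect of over 55% in size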; further: potency means the concentration at half of the fitted maximal effect
[19] = qHTS assay to identify small molecule that activate the aryl hydrocarbon receptor (AhR) signaling pathway - cell viability counter screen (AID 743086); further: nearly all actives have a fitted effect of over 45% in size; further: potency means the concentration at half of the fitted maximal effect
Method in brief: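 HepG2-AhR-luc (HG2L7.5c1) cells, 4000/well, treated 24 h at 37 C with compound; viability measured as CellTiter-Fluor fluorescence after 30 min in the same wells as the luciferase read.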

[20] = qHTS assay to identify small molecule phospholipidosis (PLD) inducers (AID 1259344; active means well fitted curve in the direction sought with a large enough effect; an effect the other way counts as inactive or inconclusive)
Method in brief: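 Read-out is LipidTOX Red fluorescence (ex 595/em 615) imaged in HepG2 cells after 24 h compound exposure at 37 C, with Hoechst nuclear counterstain (ex 352/em 461) allowing per-cell normalisation.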

Chain of Aromatase (Homo sapiens) (P11511 whole entry, looked up): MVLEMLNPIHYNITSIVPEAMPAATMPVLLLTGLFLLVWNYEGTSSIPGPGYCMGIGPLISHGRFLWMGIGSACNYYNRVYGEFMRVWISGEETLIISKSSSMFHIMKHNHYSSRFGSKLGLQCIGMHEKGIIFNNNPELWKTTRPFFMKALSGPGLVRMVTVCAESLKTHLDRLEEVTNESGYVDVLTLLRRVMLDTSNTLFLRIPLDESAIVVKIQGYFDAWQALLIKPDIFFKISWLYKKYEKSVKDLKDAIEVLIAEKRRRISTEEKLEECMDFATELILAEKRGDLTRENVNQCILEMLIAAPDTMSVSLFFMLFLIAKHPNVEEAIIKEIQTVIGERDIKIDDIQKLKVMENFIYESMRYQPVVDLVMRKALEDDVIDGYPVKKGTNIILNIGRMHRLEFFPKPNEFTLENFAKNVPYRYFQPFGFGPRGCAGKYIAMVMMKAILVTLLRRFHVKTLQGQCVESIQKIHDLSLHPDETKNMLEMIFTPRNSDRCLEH

| SMILES | Potency [1] | Potency [2] | Potency [3] | Potency [4] | outcome [5] | Potency [6] | Potency [7] | Potency [8] | outcome [9] | Potency [10] | Potency [11] | Potency [12] | Potency [13] | Potency [14] | Potency [15] | Potency [16] | Potency [17] | Potency [18] | Potency [19] | Potency [20] |
| --- | --- | --- | --- | --- | --- | --- | --- | --- | --- | --- | --- | --- | --- | --- | --- | --- | --- | --- | --- | --- |
| CN[C@@H](C)Cc1ccccc1 | inactive | inactive | inactive | inactive | inactive | inactive | inactive | inactive | inactive | inactive | inactive | inactive | inactive | inactive | inactive | inactive | inactive | inactive | inactive | inactive |
| CC(=O)[C@@]1(O)CC[C@H]2[C@@H]3CCC4=CC(=O)CC[C@]4(C)C3(F)[C@@H](O)C[C@@]21C (some centres undefined) | inactive | inactive | inactive | inactive | inactive | inactive | inactive | inactive | inactive | inactive | inactive | inactive | inactive | inactive | inactive | inactive | inactive | inactive | inactive | inactive |
| CCCCCCC(=O)O[C@H]1CC[C@H]2[C@@H]3CC[C@H]4CC(=O)C=C(C)[C@]4(C)[C@H]3CC[C@]12C | inactive |  | inactive | inactive | inactive | inactive | inactive | inactive | inactive | inactive | inactive |  |  | inactive |  | inactive | inactive | inactive | inactive | inactive |
| Cc1ccccc1-n1c(C)nc2ccccc2c1=O | inactive | inactive | inactive | inactive | inactive | inactive | inactive | inactive | inactive | inactive | inactive | 42.8 µM (active) | inactive | inactive | inactive | inactive | inactive | inactive and 24.1 µM (active) | inactive and 24.1 µM (active) | inactive |
| Cc1nnc2n1-c1ccc(Cl)cc1C(c1ccccc1)=NC2 | 13.3 µM (active) | inactive | inactive | inactive | inactive | inactive | inactive | inactive | inactive | inactive | inactive | inactive | inactive | inactive | inactive | inactive | inactive | inactive | inactive | inactive |
| COc1cc([C@@H]2c3cc4c(cc3[C@@H](O)[C@H]3COC(=O)[C@H]23)OCO4)cc(OC)c1O | 1.88 µM (active) | inactive | 0.298 µM (active) | inactive | inactive | inactive | inactive | inactive | inactive | inactive | inactive | 0.237 µM (active) |  |  | inactive |  | inactive | inactive | 29.8 µM (active) | inactive |
| Oc1cccc[c]1[Hg][Cl] | inactive | 7.5 µM (active) | 4.22 µM (active) | 13.3 µM (active) | inactive | inactive | inactive | inactive | inactive | inactive | inactive | 0.473 µM (active) | 10.7 µM (active) |  | 21.3 µM (active) | 23.7 µM (active) | 3.76 µM (active) | 5.31 µM (active) | 16.8 µM (active) | inactive |
| CC[C@H]1[C@@H]2C[C@H]3[C@@H]4N(C)c5ccccc5[C@]45C[C@@H](C2[C@H]5O)N3[C@@H]1O (some centres undefined) | inactive | inactive | inactive | inactive | inactive | inactive | inactive | inactive | inactive | inactive | inactive |  | inactive | inactive | inactive | inactive | inactive | inactive | inactive | inactive |
| COC(=O)[C@H]1[C@@H](OC(=O)c2ccccc2)C[C@@H]2CC[C@H]1N2C | inactive | inactive | inactive | inactive | inactive | inactive | inactive | inactive | inactive | inactive | inactive | inactive | inactive | inactive | inactive | inactive | inactive | inactive | inactive | inactive |
| CCC1C(C)=NN=C(c2ccc(OC)c(OC)c2)c2cc(OC)c(OC)cc21 (centres undefined) |  | inactive | inactive | inactive | inactive | inactive | inactive | inactive | inactive | inactive | inactive | inactive |  | inactive | inactive | inactive | inactive | inactive | inactive | inactive |

— PubChem BioAssay (Tox21)
